Laboratory results from PubChem BioAssay AID488977 (Johns Hopkins Ion Channel Center, 2010).
The whole screen tested about 310,000 compounds, of which about 1,500 (0.48%) were called active.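 The calls were made as follows: active = initial fluorescence not abnormally high and integrated response B-score, plate-corrected, over 3 SD above library mean; inactive = the rest.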 The entries come from a sample that favours actives as a whole. Where a structure was tested more than once in an assay, its records may differ in their call.

molecular target: High affinity choline transporter 1 (Homo sapiens) (UniProt Q9GZV3); assay: CHT positive allosteric modulators, primary screen, cell-based, membrane potential dye, choline EC20 (AID 488977); conditions: CHT-expressing cells, at 10 µM, LV-AA mutant CHT in HEK293 cells; active compounds read high
Sequence (Q9GZV3 whole entry, looked up): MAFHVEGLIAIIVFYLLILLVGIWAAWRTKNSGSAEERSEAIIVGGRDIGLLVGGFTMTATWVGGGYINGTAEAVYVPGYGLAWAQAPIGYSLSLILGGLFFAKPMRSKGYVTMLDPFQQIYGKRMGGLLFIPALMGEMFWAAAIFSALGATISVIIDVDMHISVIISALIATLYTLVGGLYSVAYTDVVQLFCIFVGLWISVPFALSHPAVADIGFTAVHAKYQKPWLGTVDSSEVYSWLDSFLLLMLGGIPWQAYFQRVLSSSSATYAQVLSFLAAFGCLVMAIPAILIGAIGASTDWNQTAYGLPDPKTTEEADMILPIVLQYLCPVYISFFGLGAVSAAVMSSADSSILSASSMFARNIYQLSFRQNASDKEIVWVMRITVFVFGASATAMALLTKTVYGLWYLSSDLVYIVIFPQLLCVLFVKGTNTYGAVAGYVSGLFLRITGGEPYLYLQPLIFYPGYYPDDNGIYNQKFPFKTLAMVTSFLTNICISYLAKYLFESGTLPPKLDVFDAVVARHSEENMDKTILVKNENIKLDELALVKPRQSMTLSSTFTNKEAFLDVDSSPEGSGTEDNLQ

Row | Structure (SMILES) | B-score | outcome
1 | c1ccc(Nc2nc(N3CCOCC3)c3ccccc3n2)cc1 | inactive | 
2 | COc1ccccc1CCC(=O)NNC(=O)c1ccncc1 | inactive | 
3 | COc1ccc(NC(=O)CN(C)C(=O)c2cccc(S(=O)(=O)N3CCN(c4ccccc4)CC3)c2)cc1 | inactive | 
4 | COc1cccc(CNC(=O)C(=O)NCCC2CCCCN2S(=O)(=O)c2ccc(C)cc2)c1 (centres undefined) | inactive | 
5 | Cc1ccccc1N1CCN(CCCOc2ccc3c(C)cc(=O)oc3c2)CC1 | inactive | 
6 | O=C(NCCCc1ccccc1)C(=O)NCC1OCCN1S(=O)(=O)c1ccccc1 (centres undefined) | inactive | 
7 | O=C(Nc1ccc(S(=O)(=O)N2CCCCC2)cc1)C1CCN(C(=O)c2ccc(F)cc2)CC1 | inactive | 
8 | CCCCn1c(N)c(N(CCC(C)C)C(=O)c2ccc(COc3ccccc3)o2)c(=O)[nH]c1=O | 12.1 (active) | 
9 | CS(=O)(=O)N(CC(O)Cn1c2ccccc2c2ccccc21)c1cccc2ccccc12 (centres undefined) | inactive | 
10 | CCOC(=O)[C@H]1[C@H]2COc3ccc(Cl)cc3[C@@H]2N2C(=O)c3cc(C)ccc3NC(=O)[C@@]12C | inactive | 
11 | COc1ccc2nc(/N=C(\N)NC(=O)Nc3ccccc3)nc(C)c2c1 | inactive | 
12 | NC(N)=Nc1nc(-c2ccccc2)c2cc(Cl)ccc2n1 | inactive | 
13 | CCN1CCN(c2c(Cl)cccc2NC(=O)c2ccc(Br)o2)CC1 | 8.41 (active) | 
14 | CC1(C)Cc2c(sc3nc4n(c(=N)c23)CCCCC4)CO1 | 7.43 (active) | 
15 | COc1ccc(C(=O)NCC2CCCN2S(=O)(=O)c2cccs2)cc1OC (centres undefined) | inactive | 
16 | COc1cc(C(=O)N(C)Cc2cccc(OC)c2OC)ccc1OCC(=O)Nc1cccc(C(F)(F)F)c1 | inactive | 
17 | COc1ccc(CCNc2cc(N3CCN(C(=O)c4ccccc4OC)CC3)ccc2[N+](=O)[O-])cc1OC | inactive | 
18 | Cn1cc[n+](C)c1COc1ccc(C=O)cc1 | inactive | 
19 | O=C(Nc1ncccc1O)c1ccc(S(=O)(=O)N2CCCCCC2)cc1 | inactive | 
20 | CCOC(=O)C1CCN(C(=O)COC(=O)C2CCN(S(=O)(=O)c3ccc4c(c3)OCCO4)CC2)CC1 | inactive | 
21 | COC(=O)c1c(C)[nH]c(C)c1-c1ccc([N+](=O)[O-])cc1 | inactive | 
22 | N=c1c2c3c(sc2nc2n1CCCCC2)CCCC3 | inactive | 

Row | Structure (SMILES) | B-score | outcome
23 | CC1=CC(C)(C)N(C(=O)CSc2nnc(-c3ccccc3)o2)c2ccc(C)cc21 | 9.98 (active) | 
24 | O=C(Nc1ncccc1O)c1ccc(S(=O)(=O)N2CCCC2)cc1 | inactive | 
25 | O=Cc1ccc(OCc2cn3ccccc3n2)cc1 | 7.07 (active) | 
26 | COc1ccc(C(=O)NCC(c2ccco2)N2CCc3ccccc32)cc1OC (centres undefined) | inactive | 
27 | Cc1nc(/N=C(\N)NC(=O)NC2CCCCC2)nc2ccccc12 | inactive | 
28 | CC1=CC(C)(C)N(C(=O)CSc2nccn2C)c2cc(C)ccc21 | inactive | 
29 | Cc1nc(N=C(N)N)nc2c(C)cccc12 | 7.11 (active) | 
30 | Cc1nc2ccccc2c(=O)n1Cc1ccc([N+](=O)[O-])cc1 | inactive | 
31 | Cc1ccc(-n2c(C)cc(/C=N\NC(=O)CC(=O)NC(C)C)c2C)cc1 | 11.1 (active) | 
32 | O=C(COC(=O)C1CCN(S(=O)(=O)c2ccc3c(c2)OCCO3)CC1)Nc1ccccc1OC(F)F | 6.95 (active) | 
33 | Cc1ccc(S(=O)(=O)N2CCN(C(=O)Cc3sc(C)nc3-c3ccc(F)cc3)CC2)c(C)c1 | inactive | 
34 | O=C(C1CCCO1)N1CCC(c2nc3ccccc3[nH]2)CC1 (centres undefined) | inactive | 
35 | CCOC(=O)CN(C)S(=O)(=O)c1ccc(-c2cc(C(=O)OC)sc2C(F)(F)F)cc1 | inactive | 
36 | Cc1cc(/C=N/NC(=O)CC2(C)OCCO2)c(C)n1-c1ccc(Cl)c(Cl)c1 | inactive | 
37 | Cc1onc(-c2ccccc2Cl)c1C(=O)OCc1nnc(-c2ccccc2)o1 | inactive | 
38 | CC(C)c1ccc(S(=O)(=O)N2CCN(C(=O)CN3C(=O)NC(C)(c4ccccc4)C3=O)CC2)cc1 (centres undefined) | inactive | 
39 | COc1ccc(Cl)cc1NC(=O)CN(C)C(=O)c1cc2ccccc2cc1OC | inactive | 
40 | Cc1c(OC(C)C(=O)NCC2CCC(C(=O)O)CC2)ccc2c1oc(=O)c1ccccc12 (centres undefined) | inactive | 
41 | c1ccc2c(C[n+]3csc4ccccc43)cccc2c1 | inactive | 
42 | O=C(CCCn1c(SCC(=O)c2ccc(F)cc2)nc2ccccc2c1=O)NCc1ccco1 | inactive | 
43 | C#CCOCCOCCOCCNc1nc(N2CCN(C(=O)CCCCCCCCCCNC(=O)[C@H]([C@@H](C)CC)n3cc(CCCCN=C(N)N)nn3)CC2)nc(N2CCN(C(=O)CCCCCCCCCCNC(=O)[C@H](CO)n3cc(CCCSC)nn3)CC2)n1 | inactive | 
44 | Cc1nnc(SCCCn2c(N3CCCCC3)nc3c2c(=O)[nH]c(=O)n3C)s1 | inactive | 

Row | Structure (SMILES) | B-score | outcome
45 | CC(C)CC(COCc1ccc(Cl)cc1)N1CCN(C(=O)c2ccc(C(F)(F)F)cc2)CCC1=O (centres undefined) | 6.29 (active) | 
46 | CCC(=O)c1ccc(N2CCN(C(=O)c3cc([N+](=O)[O-])ccc3F)CC2)c(F)c1 | inactive | 
47 | Cc1cccn2c(=O)c3cc(C(=O)NCCN4CCOCC4)c(=N)n(Cc4cccnc4)c3nc12 | inactive | 
48 | CN1CCN(C2Cc3ccc(Cl)cc3Sc3ccc(F)cc32)CC1 (centres undefined) | inactive | 
49 | COc1ccc(C(=O)C2CCCN(C(=O)c3ccc(OC)o3)C2)c(C)c1 (centres undefined) | inactive | 
50 | Nc1nc(SCC(=O)NCCN2CCOCC2)nc2sc3c(c12)CCC3 | inactive | 
51 | CCCOc1ccccc1C1CC(=O)Nc2cc3c(cc21)OCO3 (centres undefined) | 7.15 (active) | 
52 | Cc1ccc(C(=O)C[n+]2cc(-c3ccccc3)n3c2CCCCC3)cc1 | 7.44 (active) | inactive
53 | Cc1cc(Br)ccc1NC(=O)CN(C)C(=O)CN1C(=O)NC2(CCCC2)C1=O | inactive | 
54 | Cc1noc(C)c1CSCC(=O)Nc1ccc(Br)cc1Cl | inactive | 
55 | COc1ccc(C(=O)CN(C(=O)c2ccc(Cl)cc2)N2C(=O)c3ccccc3C2=O)cc1 | inactive | 
56 | COC(=O)c1cc2nc(-c3ccccc3)cc(C(F)(F)F)n2n1 | inactive | 
57 | CCN(CC)c1ccc(S(=O)(=O)N2CCCCC2)cc1NC(=O)C1=COCCO1 | inactive | 
58 | O=C(CCC(=O)c1cccs1)Nc1nc2ccccc2s1 | inactive | 
59 | CCOC(=O)c1c(C)oc2cc(Sc3ccccc3)c(O)c(O)c12 | inactive | 
60 | O=S(=O)(NCCCc1ccccc1)c1ccc(Br)cc1 | inactive | 
61 | O=C(c1ccccc1)N1CCN(c2ccc([N+](=O)[O-])c(NCc3ccco3)c2)CC1 | inactive | 
62 | Cc1ccc(OCCCn2c(=O)oc3ccccc32)cc1 | inactive | 
63 | Cc1cccc(C(=O)Nc2ccccc2N2CCN(c3ccc(F)cc3)CC2)c1 | inactive | 
64 | COc1ccc(S(=O)(=O)N2CCCCCC2)cc1C(=O)N(C)Cc1cccc(OC)c1OC | inactive | 
65 | COc1ccc(C2CC(c3ccc([N+](=O)[O-])cc3)=NN2C(C)=O)cc1 (centres undefined) | inactive | 
66 | CCN1CCN(c2ccc([N+](=O)[O-])cc2C(=O)c2ccc(Cl)cc2)CC1 | 8.73 (active) | 

Row | Structure (SMILES) | B-score | outcome
67 | Cc1cc(C)c(S(=O)(=O)n2cc(C(C)C(N)C(=O)O)c3ccccc32)c(C)c1 (centres undefined) | inactive | 
68 | CC(OC(=O)C1CC(=O)N(Cc2ccccc2)C1)C(=O)Nc1ccccc1[N+](=O)[O-] (centres undefined) | inactive | 
69 | O=[N+]([O-])c1ccc(N2CCNCC2)cc1NCc1cccnc1 | 6.95 (active) | 
70 | Cc1ccc(Cn2cc(C(=O)NN)c(=O)c3ccc(F)cc32)cc1 | inactive | 
71 | O=C(NCCc1ccco1)C(=O)NCCC1CCCCN1S(=O)(=O)c1ccccc1 (centres undefined) | inactive | 
72 | Cc1nc2ccccc2c(=O)n1CCCn1ccnc1 | 8.67 (active) | 
73 | Cc1cc(OCC(=O)N(C)c2c(N)n(Cc3ccccc3)c(=O)[nH]c2=O)c(C(C)C)cc1Cl | inactive | 
74 | Cc1cc(=O)oc2ccc(OCC(=O)O)cc12 | inactive | 
75 | CCN(CC)CCn1c2c(c(SCC(=O)Nc3nc4ccccc4s3)nc1=O)CCCC2 | inactive | 
76 | Cc1nnc(C)c2c(C)n(N)c(C)c12 | 9.77 (active) | 
77 | CCCCn1c(N)c(N(CCC(C)C)C(=O)c2ccc([N+](=O)[O-])o2)c(=O)[nH]c1=O | inactive | 
78 | Cc1c(CCOC(=O)c2cc([N+](=O)[O-])ccc2Cl)sc[n+]1CCCCS(=O)(=O)[O-] | inactive | 
79 | COc1ccc2c(c1)[C@H]1[C@H](CO2)[C@H](c2ccccc2)[C@]2(C)C(=O)Nc3cc(F)c(F)cc3C(=O)N12 | inactive | 
80 | COc1ccc(NC(=O)CCC(=O)N2CCN(S(=O)(=O)c3ccc(C)cc3)CC2)c(OC)c1 | inactive | 
81 | Cn1c(=NC(=O)CSCC(=O)N2CCCCC2)sc2ccccc21 | inactive | 
82 | Cc1ccc(NC(=O)CSCC(=O)Nc2sccc2C#N)cc1 | inactive | 
83 | CSc1ccc(/C=N\NC(=O)CC(=O)NC(C)C)cc1 | inactive | 
84 | CCN1C(=NCCc2cccnc2)N[C@@H](c2ccccc2)C(C(=O)OC)=C1C | inactive | 
85 | Cc1cc(=O)oc2cc(OCCC[n+]3ccccc3)ccc12 | 8.55 (active) | 
86 | COc1ccc(CCNC(=O)C(=O)NCC2CCCN2S(=O)(=O)c2cccs2)cc1OC (centres undefined) | inactive | 
87 | C#CCOCCOCCOCCNc1nc(N2CCN(C(=O)CCCCCCCCCCNC(=O)[C@H](CCCCN)n3cc(C)nn3)CC2)nc(N2CCN(C(=O)CCCCCCCCCCNC(=O)[C@H](CO)n3cc(CCCSC)nn3)CC2)n1 | 7.24 (active) | 
88 | O=C(O)c1ccc2c(=O)n3c(nc2c1)/C(=C/c1ccc(Cl)c([N+](=O)[O-])c1)CC3 | inactive | 
